About 7,900 targets were measured; listed, in parts, are those with a hit and a random draw of the rest. About 0.6% of all pairs of compound and target were hits.
Compound: CC[C@H](C)[C@@H](C(=O)N[C@@H]([C@@H](C)O)C(=O)N[C@@H](CC(C)C)C(=O)[C@]1(CO1)C)NC(=O)[C@H]([C@@H](C)CC)N(C)C(=O)C [epoxomicin]
Assay: log2 fold change, soluble protein after heating vs DMSO (PISA); higher = thermal stabilisation; K562 cells, 10 uM, 30 min; active = over 0.2 and 3.5 SD of the protein, either way, in both replicates (recomputed)
How it was run: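 K562 cells at 2×10^6 cells/mL were treated for 30 min with 10 μM compound, and aliquots were heated for 3 min over 48°C-58°C before pooling. Extraction used PBS with 0.5% NP-40 at 4°C, and soluble protein was the supernatant after 21,000xg for 90 min, measured by TMTpro 16plex LC-MS/MS with channel sums equalised. Thermal stability values, relative to control samples and from duplicates, are log2 fold changes.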

UniProt Q5T160, sequence (Q5T160 whole entry, looked up): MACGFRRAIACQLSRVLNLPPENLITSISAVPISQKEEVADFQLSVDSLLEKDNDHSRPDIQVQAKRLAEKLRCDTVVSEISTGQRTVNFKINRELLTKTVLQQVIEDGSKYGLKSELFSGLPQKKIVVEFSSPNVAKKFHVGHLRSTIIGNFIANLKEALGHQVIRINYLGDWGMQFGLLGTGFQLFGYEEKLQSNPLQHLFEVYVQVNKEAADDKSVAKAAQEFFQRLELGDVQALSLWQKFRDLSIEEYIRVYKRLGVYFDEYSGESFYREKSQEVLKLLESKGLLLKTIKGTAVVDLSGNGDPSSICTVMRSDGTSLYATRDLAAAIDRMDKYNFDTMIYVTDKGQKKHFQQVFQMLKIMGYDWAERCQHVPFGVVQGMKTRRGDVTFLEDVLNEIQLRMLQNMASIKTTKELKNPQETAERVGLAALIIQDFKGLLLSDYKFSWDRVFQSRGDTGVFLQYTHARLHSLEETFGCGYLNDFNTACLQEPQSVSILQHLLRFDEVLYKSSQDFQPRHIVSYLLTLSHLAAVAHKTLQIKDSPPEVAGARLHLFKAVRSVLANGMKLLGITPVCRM
UniProt Q13796, sequence (Q13796 whole entry, looked up): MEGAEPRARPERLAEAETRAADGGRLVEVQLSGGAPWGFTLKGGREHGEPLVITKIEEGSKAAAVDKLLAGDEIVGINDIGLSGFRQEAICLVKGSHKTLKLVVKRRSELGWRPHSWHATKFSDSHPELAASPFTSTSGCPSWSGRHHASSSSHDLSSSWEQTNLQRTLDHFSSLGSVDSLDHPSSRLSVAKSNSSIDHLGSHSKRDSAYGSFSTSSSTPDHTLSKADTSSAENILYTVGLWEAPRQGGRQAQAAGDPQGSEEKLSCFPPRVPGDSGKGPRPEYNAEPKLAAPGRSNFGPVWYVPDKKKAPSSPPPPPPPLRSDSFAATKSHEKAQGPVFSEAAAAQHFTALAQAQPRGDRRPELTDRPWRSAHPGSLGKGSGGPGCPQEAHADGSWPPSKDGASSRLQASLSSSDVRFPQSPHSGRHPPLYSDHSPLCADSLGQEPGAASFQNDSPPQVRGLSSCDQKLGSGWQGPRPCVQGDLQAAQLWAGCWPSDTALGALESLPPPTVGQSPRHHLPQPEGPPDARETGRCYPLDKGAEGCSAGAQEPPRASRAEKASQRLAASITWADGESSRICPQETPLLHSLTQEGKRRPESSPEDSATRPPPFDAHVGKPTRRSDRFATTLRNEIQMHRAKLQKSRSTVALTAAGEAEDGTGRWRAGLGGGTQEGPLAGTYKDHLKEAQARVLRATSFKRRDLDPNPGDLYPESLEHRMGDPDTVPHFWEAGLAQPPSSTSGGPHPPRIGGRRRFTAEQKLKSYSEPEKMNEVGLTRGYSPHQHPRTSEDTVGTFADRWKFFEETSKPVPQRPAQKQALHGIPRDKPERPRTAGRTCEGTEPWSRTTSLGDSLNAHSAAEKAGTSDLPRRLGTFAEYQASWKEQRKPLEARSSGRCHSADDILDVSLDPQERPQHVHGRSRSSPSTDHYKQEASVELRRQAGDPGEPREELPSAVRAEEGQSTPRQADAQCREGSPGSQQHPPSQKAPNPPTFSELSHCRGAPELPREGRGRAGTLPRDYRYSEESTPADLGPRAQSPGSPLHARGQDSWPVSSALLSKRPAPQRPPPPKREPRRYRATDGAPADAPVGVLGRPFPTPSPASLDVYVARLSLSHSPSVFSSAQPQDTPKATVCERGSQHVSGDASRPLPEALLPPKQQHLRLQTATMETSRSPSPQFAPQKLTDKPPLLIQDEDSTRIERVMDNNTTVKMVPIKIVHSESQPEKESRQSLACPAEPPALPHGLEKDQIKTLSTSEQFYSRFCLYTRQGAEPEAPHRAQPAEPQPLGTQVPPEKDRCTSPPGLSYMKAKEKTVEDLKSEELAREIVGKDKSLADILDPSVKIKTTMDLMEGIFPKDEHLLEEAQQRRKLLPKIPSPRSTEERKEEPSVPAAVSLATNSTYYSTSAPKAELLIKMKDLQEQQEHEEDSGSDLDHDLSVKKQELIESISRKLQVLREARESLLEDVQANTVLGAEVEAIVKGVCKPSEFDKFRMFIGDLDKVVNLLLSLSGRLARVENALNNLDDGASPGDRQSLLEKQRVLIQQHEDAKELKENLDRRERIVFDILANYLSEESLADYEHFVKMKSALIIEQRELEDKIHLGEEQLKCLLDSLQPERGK
UniProt Q9NTZ6, sequence (Q9NTZ6 whole entry, looked up): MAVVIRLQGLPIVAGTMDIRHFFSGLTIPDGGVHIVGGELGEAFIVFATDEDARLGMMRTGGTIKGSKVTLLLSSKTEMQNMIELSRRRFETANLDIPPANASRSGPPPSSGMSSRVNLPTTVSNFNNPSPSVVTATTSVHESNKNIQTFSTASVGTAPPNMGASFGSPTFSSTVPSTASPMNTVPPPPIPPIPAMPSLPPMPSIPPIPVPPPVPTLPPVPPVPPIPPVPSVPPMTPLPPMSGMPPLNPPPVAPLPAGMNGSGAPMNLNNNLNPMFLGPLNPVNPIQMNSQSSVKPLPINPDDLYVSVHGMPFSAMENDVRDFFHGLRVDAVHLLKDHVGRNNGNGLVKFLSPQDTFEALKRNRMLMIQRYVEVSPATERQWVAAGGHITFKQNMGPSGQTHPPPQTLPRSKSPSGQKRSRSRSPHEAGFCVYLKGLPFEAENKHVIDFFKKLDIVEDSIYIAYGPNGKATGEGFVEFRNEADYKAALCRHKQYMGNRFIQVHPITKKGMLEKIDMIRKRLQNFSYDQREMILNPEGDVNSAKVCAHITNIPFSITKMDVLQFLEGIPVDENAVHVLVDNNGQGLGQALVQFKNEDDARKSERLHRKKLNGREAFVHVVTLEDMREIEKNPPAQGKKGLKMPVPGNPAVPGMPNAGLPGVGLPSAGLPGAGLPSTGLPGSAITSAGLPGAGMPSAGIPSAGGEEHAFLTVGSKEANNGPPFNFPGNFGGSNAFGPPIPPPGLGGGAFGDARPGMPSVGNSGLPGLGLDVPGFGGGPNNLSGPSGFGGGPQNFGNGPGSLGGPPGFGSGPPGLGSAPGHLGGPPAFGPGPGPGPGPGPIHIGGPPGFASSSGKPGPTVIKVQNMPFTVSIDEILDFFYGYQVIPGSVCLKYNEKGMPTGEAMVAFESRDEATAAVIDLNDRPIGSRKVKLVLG
UniProt Q96T51, sequence (Q96T51 whole entry, looked up): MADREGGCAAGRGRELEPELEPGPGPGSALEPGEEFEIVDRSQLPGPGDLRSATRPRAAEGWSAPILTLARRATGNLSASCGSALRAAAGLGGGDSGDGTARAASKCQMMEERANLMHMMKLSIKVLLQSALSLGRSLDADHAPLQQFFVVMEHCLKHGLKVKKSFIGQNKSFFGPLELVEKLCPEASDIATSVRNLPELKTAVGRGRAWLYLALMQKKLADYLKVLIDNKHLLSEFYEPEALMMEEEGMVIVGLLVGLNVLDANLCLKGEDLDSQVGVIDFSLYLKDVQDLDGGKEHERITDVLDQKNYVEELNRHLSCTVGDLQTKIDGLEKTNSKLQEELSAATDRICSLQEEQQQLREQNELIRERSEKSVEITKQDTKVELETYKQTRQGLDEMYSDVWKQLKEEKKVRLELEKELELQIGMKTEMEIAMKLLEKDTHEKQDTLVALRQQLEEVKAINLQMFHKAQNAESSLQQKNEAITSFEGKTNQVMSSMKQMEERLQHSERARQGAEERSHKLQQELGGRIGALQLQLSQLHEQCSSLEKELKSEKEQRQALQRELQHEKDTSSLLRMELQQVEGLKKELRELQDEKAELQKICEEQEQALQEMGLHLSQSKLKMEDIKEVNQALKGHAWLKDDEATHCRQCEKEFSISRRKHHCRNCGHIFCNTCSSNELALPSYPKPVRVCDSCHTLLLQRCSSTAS
UniProt Q14493, sequence (Q14493 whole entry, looked up): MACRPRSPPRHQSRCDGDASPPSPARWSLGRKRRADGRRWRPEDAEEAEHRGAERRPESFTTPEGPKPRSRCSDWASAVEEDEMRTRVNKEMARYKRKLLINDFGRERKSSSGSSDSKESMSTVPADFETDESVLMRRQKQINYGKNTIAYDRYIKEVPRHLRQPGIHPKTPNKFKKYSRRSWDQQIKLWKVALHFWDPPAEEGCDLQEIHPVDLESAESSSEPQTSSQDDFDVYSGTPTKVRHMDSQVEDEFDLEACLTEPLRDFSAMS
UniProt P46063, sequence (P46063 whole entry, looked up): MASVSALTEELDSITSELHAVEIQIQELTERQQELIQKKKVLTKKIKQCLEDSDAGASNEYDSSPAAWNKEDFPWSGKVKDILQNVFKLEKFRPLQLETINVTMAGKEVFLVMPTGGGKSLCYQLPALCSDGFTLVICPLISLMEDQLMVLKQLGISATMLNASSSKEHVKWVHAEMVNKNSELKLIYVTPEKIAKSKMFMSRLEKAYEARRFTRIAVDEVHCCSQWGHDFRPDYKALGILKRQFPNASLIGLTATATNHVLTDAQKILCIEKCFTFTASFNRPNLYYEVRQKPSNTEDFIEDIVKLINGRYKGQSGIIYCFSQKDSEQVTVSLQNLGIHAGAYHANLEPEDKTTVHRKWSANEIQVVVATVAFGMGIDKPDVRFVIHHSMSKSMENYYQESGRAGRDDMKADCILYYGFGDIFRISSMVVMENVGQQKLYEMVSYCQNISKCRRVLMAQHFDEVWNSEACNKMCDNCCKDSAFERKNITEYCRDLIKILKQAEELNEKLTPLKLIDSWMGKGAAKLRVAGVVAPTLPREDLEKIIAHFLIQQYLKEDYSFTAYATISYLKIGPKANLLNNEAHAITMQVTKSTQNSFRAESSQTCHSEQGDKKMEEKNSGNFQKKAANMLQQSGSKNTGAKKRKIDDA
UniProt P11233, sequence (P11233 whole entry, looked up): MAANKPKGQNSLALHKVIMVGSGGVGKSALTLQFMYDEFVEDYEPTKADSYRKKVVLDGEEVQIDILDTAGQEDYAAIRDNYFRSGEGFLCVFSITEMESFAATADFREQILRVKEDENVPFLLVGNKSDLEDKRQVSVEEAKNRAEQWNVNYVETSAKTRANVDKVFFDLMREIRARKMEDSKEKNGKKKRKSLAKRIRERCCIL

log2 fold change, inactive:
RBM22 (UniProt Q9NW64) -0.009
RUFY1 (UniProt Q96T51) -0.015
RARS (UniProt P54136) -0.085
RHEB (UniProt Q15382) 0.002
RALA (UniProt P11233) -0.054
SDHAF2 (UniProt Q9NX18) -0.057
ROCK2 (UniProt O75116) 0.063
RPS18 (UniProt P62269) -0.111
RPS20 isoform 2 (UniProt P60866) -0.103
RBM12 (UniProt Q9NTZ6) 0.087
RPS6KA2 isoform 2 (UniProt Q15349) 0.041
SEH1L isoform 1 (UniProt Q96EE3) -0.057
SCAF11 (UniProt Q99590) -0.074
SLC12A9 (UniProt Q9BXP2) 0.059
RNF14 (UniProt Q9UBS8) -0.075
RARS2 (UniProt Q5T160) 0.04
SDHC (UniProt Q99643) 0.205
RBM17 (UniProt Q96I25) 0.066
RPS6KA1 isoform 2 (UniProt Q15418) 0.071
RB1CC1 (UniProt Q8TDY2) 0.063
RECQL (UniProt P46063) 0
SHROOM2 (UniProt Q13796) -0.136
SLBP (UniProt Q14493) 0.127
